What all share (test): DAPPL (digital affinity profiling via proximity ligation, sequencing); 10 mM Tris-HCl pH 7.5, 50 mM NaCl, 1 mM DTT, 4% glycerol, room temperature, 30 min; GST-TFs on glutathione beads, 16-mer random dsDNA library, 0.1% formaldehyde crosslink after washing; high values mean tight binding
The target of test [1] is T1, FEV (Homo sapiens, UniProt Q99581 1-238).
T1 sequence: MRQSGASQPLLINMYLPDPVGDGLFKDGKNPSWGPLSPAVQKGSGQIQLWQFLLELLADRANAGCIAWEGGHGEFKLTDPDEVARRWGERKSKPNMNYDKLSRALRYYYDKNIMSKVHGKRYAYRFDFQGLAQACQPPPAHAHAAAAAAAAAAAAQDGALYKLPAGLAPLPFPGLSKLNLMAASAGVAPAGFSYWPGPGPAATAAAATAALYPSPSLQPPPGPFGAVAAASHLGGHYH
The following applies: protein: recombinant; tags: N-terminal GST; dsDNA, one strand shown. In a few lines:
(§1)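 Binding signal is each hexamer's read frequency for a factor divided by its frequency in the tag-only sample. The factors were GST-fused human transcription factors from yeast, captured on glutathione beads, DNA-barcoded and pooled with that sample. Pools were incubated with 200 nmole of a random double-stranded 16-mer DNA library in Tris/NaCl/DTT/glycerol buffer at room temperature for 30 min, then washed, crosslinked with 0.1% formaldehyde, proximity-ligated with BsaI/T4 ligase (1 h, 37 °C), PCR-amplified and sequenced on an Illumina NextSeq500.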

Test [2] has as its target ETV5 (Homo sapiens, UniProt P41161 1-510). The following applies: protein: recombinant; tags: N-terminal GST; dsDNA, one strand shown. In a few lines:
as §1

Test [3] has as its target HSF1 (Homo sapiens, UniProt Q00613 1-529). The following applies: protein: recombinant; tags: N-terminal GST; chain copies: 3; dsDNA, one strand shown. In a few lines: as §1
Test [4] concerns the target T2, SPIC (Homo sapiens, UniProt Q8N5J4 1-248).
T2 sequence: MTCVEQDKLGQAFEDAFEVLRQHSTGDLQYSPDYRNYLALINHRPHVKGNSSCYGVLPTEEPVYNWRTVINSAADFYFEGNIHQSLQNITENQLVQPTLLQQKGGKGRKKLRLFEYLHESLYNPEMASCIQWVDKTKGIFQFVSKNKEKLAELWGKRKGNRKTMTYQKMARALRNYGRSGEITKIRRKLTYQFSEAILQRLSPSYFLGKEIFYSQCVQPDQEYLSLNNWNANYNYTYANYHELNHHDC
Conditions: protein: recombinant; tags: N-terminal GST; dsDNA, one strand shown. In a few lines: as §1

In test [5] the target is ELF4 (Homo sapiens, UniProt Q99607 1-663). The following applies: protein: recombinant; tags: N-terminal GST; dsDNA, one strand shown. In a few lines: as §1
Test [6] addresses T3, ELK4 (Homo sapiens, UniProt P28324-2 1-405).
T3 sequence: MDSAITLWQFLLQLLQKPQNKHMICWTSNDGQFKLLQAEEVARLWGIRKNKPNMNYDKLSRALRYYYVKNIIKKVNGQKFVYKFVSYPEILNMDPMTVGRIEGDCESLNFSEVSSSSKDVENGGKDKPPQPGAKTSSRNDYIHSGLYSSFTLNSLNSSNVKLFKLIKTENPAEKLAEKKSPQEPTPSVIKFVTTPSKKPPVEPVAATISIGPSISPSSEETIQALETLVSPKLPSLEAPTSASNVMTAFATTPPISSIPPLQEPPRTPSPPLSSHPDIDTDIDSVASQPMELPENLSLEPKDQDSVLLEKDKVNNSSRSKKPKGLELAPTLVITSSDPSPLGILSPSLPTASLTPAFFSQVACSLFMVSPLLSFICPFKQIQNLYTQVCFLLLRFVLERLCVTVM
The following applies: protein: recombinant; tags: N-terminal GST; dsDNA, one strand shown. In a few lines: as §1

For test [7], the target named is T4, ETV2 (Homo sapiens, UniProt O00321 1-342).
T4 sequence: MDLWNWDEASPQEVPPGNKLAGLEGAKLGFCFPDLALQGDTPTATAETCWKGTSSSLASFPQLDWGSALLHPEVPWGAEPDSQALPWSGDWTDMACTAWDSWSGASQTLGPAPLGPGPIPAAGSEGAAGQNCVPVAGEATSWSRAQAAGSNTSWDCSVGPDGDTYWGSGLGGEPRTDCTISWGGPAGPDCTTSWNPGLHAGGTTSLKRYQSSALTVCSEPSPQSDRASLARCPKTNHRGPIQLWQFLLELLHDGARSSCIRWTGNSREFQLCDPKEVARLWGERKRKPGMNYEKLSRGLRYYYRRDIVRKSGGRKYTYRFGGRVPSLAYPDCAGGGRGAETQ
Conditions: protein: recombinant; tags: N-terminal GST; dsDNA, one strand shown. In a few lines:
as §1

The target in test [8] is T5, ELF3 (Homo sapiens, UniProt P78545 1-371).
T5 sequence: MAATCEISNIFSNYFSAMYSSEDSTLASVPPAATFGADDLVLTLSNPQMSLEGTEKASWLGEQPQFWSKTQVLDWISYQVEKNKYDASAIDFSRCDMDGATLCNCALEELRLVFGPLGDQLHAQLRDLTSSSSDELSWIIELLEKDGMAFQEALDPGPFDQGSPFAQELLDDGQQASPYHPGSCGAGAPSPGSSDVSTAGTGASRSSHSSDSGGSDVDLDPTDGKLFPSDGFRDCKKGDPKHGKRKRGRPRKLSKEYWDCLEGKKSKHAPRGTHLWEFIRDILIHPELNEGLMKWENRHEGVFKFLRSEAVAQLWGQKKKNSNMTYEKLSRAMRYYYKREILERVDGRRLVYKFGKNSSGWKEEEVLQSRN
The following applies: protein: recombinant; tags: N-terminal GST; dsDNA, one strand shown. In a few lines: as §1

Test [9] deals with CRX (Homo sapiens, UniProt O43186 1-299). The following applies: protein: recombinant; tags: N-terminal GST; dsDNA, one strand shown. In a few lines:
as §1

Test [10] deals with ETV1 (Homo sapiens, UniProt P50549 1-477). Conditions: protein: recombinant; tags: N-terminal GST; dsDNA, one strand shown. In a few lines:
as §1

Test [11] concerns the target T6, ERF (Homo sapiens, UniProt P50548 1-548).
T6 sequence: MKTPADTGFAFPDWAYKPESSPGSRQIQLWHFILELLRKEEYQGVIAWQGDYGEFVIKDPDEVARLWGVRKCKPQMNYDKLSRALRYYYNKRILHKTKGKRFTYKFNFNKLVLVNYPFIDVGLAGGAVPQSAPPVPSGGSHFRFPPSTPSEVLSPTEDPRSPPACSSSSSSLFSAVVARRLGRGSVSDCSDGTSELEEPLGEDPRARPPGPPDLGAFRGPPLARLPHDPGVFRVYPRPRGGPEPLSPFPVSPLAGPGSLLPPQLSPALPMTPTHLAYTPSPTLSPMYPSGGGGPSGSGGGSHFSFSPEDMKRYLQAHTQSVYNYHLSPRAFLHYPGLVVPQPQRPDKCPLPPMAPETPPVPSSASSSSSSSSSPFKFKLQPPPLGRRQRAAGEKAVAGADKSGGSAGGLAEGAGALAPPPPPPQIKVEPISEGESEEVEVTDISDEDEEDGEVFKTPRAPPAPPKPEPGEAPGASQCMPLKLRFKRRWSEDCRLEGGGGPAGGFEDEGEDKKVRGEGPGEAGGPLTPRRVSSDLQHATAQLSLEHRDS
Conditions: protein: recombinant; tags: N-terminal GST; dsDNA, one strand shown. In a few lines:
as §1

For test [12], the target named is T7, ETV3L (Homo sapiens, UniProt Q6ZN32 1-361).
T7 sequence: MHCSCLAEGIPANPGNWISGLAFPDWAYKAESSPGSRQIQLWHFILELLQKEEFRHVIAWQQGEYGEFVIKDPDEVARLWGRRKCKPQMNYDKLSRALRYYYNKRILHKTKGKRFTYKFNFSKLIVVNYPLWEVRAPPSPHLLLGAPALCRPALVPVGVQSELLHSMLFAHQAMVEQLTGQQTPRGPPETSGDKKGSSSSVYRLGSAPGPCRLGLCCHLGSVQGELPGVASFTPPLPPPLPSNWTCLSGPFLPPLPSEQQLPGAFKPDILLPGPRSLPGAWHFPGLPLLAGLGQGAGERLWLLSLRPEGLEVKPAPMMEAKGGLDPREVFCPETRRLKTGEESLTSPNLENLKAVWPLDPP
Conditions: protein: recombinant; tags: N-terminal GST; dsDNA, one strand shown. In a few lines:
as §1

The target in test [13] is T8, ETS2 (Homo sapiens, UniProt P15036 1-469).
T8 sequence: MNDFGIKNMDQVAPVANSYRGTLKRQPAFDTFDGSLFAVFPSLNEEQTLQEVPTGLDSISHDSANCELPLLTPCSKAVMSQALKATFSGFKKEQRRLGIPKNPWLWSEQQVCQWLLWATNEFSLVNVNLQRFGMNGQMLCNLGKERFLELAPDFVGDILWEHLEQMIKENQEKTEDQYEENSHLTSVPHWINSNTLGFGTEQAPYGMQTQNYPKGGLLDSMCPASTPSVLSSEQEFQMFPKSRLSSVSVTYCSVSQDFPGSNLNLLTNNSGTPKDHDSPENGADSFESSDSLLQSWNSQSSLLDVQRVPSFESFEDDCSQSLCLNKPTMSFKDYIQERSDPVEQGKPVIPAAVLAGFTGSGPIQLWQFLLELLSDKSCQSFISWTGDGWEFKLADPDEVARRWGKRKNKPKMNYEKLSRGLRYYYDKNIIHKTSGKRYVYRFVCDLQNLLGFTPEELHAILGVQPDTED
Conditions: protein: recombinant; tags: N-terminal GST; dsDNA, one strand shown. In a few lines: as §1

For test [14], the target named is T9, SPDEF (Homo sapiens, UniProt O95238 1-335).
T9 sequence: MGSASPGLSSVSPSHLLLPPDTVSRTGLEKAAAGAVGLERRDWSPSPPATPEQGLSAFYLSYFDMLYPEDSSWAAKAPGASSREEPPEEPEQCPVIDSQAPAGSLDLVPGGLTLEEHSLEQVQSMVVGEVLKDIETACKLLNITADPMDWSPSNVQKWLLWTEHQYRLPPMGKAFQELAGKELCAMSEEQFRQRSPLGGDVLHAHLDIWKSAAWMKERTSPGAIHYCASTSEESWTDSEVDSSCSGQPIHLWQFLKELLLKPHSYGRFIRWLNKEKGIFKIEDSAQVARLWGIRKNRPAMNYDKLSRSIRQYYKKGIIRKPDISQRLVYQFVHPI
Conditions: protein: recombinant; tags: N-terminal GST; dsDNA, one strand shown. In a few lines: as §1

For test [15], the target named is T10, ETV7 (Homo sapiens, UniProt Q9Y603 1-341).
T10 sequence: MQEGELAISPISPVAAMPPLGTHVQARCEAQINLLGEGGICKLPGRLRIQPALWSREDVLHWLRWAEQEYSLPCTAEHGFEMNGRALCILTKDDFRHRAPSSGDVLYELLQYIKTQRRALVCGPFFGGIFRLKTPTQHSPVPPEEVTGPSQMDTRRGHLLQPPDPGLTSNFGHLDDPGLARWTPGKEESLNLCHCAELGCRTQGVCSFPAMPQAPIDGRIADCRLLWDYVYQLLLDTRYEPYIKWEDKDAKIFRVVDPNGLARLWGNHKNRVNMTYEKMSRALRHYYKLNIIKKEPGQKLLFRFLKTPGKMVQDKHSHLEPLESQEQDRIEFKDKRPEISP
Conditions: protein: recombinant; tags: N-terminal GST; dsDNA, one strand shown. In a few lines: as §1

The target of test [16] is T11, ELF5 (Homo sapiens, UniProt Q9UKW6-2 1-255).
T11 sequence: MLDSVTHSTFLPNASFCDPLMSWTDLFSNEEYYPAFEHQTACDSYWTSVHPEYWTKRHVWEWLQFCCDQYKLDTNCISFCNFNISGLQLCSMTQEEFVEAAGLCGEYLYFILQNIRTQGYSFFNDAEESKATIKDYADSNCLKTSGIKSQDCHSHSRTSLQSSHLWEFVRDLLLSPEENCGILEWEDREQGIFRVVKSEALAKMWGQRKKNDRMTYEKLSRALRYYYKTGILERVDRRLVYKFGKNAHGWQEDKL
Conditions: protein: recombinant; tags: N-terminal GST; dsDNA, one strand shown. In a few lines:
as §1

Test [17] has as its target T12, ETV3 (Homo sapiens, UniProt P41162-2 1-143).
T12 sequence: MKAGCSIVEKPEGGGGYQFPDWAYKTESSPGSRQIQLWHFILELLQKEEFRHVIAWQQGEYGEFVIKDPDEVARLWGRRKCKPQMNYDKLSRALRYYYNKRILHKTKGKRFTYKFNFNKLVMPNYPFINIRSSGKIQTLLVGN
The following applies: protein: recombinant; tags: N-terminal GST; dsDNA, one strand shown. In a few lines: as §1

Test [18] deals with ETV6 (Homo sapiens, UniProt P41212 1-452). The following applies: protein: recombinant; tags: N-terminal GST; dsDNA, one strand shown. In a few lines:
as §1

Chain of CRX (O43186 whole entry): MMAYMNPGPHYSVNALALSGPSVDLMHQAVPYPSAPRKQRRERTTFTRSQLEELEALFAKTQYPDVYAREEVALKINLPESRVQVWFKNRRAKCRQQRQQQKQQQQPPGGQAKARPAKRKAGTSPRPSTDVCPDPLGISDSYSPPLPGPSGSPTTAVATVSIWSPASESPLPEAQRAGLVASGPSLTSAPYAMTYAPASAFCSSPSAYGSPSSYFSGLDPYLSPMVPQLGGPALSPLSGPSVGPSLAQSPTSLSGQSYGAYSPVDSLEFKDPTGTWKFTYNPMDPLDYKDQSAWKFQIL
Chain of ETV6 (P41212 whole entry): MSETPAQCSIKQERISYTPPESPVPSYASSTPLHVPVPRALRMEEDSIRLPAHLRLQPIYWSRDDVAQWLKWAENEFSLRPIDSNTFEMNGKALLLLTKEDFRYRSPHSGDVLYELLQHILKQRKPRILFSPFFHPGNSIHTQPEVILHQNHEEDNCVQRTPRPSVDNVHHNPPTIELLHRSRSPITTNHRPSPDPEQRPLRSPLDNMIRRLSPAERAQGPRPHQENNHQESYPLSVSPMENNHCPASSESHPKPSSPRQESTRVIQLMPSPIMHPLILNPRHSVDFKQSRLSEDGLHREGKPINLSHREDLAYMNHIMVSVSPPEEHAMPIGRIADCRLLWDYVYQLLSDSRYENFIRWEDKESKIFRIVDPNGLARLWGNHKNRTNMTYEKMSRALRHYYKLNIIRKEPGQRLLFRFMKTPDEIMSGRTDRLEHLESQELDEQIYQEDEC
Chain of ETV1 (P50549 whole entry): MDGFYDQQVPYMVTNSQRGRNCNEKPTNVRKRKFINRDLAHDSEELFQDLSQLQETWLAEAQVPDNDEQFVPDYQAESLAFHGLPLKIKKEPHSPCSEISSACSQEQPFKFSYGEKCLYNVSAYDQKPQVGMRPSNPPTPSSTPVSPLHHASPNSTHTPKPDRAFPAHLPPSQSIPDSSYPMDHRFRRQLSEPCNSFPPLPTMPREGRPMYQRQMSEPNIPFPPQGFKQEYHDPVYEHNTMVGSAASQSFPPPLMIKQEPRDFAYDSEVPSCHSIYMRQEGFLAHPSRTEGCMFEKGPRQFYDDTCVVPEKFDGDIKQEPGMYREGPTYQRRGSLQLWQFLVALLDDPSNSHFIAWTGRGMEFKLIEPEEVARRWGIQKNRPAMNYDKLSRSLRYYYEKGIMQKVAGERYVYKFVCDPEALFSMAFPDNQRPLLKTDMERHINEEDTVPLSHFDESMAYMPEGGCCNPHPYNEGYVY
Chain of ETV5 (P41161 whole entry): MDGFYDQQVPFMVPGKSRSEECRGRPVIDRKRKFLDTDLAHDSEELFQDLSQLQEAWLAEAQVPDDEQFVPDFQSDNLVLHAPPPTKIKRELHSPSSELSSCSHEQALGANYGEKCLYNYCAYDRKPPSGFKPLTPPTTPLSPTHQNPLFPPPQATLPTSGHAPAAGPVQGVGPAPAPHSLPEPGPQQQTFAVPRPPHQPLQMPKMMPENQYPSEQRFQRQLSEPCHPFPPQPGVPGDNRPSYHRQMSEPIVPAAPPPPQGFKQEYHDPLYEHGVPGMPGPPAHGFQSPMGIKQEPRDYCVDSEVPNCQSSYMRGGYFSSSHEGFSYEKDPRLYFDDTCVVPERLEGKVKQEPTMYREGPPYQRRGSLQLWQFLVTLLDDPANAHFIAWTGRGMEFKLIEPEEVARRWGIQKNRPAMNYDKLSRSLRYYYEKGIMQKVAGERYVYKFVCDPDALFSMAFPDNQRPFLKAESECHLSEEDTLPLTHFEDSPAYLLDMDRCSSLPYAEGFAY
Chain of ELF4 (Q99607 whole entry): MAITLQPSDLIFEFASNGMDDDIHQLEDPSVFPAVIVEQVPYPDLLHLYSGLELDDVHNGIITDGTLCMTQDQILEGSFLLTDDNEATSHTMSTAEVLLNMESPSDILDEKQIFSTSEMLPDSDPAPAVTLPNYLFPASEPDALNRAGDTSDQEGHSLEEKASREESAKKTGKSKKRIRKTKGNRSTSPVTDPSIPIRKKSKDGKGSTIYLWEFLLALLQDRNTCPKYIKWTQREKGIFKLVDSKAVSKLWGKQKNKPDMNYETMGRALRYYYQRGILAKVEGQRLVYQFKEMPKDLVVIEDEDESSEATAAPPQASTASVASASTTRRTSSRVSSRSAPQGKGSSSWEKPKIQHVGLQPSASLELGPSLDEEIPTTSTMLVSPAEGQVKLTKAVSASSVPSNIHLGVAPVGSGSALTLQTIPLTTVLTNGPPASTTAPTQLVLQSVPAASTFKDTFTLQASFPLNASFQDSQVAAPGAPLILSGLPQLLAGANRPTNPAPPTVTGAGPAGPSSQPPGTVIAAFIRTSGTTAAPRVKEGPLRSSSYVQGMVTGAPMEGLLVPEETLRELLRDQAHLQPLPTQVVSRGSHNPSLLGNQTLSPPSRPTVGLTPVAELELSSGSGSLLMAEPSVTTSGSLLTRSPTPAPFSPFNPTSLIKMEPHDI
Chain of HSF1 (Q00613 whole entry): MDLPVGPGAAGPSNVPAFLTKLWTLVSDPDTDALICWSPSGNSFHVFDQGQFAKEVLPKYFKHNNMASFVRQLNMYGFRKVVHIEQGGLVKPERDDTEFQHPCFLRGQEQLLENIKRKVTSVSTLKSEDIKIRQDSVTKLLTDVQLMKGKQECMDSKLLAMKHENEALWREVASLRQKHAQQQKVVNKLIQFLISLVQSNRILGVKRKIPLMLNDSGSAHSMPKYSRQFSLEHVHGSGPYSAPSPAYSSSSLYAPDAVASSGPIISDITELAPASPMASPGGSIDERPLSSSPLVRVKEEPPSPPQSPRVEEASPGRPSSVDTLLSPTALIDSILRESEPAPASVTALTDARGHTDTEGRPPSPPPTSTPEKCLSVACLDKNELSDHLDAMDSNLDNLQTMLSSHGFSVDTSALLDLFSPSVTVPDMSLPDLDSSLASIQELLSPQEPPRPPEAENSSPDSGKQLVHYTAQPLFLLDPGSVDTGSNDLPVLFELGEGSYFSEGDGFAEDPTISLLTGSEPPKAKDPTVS

Regarding AATAAG, the binding signal in test [1] was 1.26 fold enrichment (6-mer frequency, TF over GST control); in test [2], 1.25 fold enrichment (6-mer frequency, TF over GST control); in [3], 1.52 fold enrichment (6-mer frequency, TF over GST control); in test [4] it was 1.3 fold enrichment (6-mer frequency, TF over GST control); in test [5] it was 1.26 fold enrichment (6-mer frequency, TF over GST control); in test [6], 1.2 fold enrichment (6-mer frequency, TF over GST control). Also, the binding signal is 1.19 fold enrichment (6-mer frequency, TF over GST control) in [7]; 1.29 fold enrichment (6-mer frequency, TF over GST control) in test [8]; 1.98 fold enrichment (6-mer frequency, TF over GST control) in test [9]; 1.26 fold enrichment (6-mer frequency, TF over GST control) in test [10]; 1.32 fold enrichment (6-mer frequency, TF over GST control) in test [11]; 1.18 fold enrichment (6-mer frequency, TF over GST control) in test [12]. Further, the binding signal is 1.24 fold enrichment (6-mer frequency, TF over GST control) in [13]; 1.26 fold enrichment (6-mer frequency, TF over GST control) in [14]; 1.19 fold enrichment (6-mer frequency, TF over GST control) in [15]; 1.27 fold enrichment (6-mer frequency, TF over GST control) in test [16]; 1.29 fold enrichment (6-mer frequency, TF over GST control) in test [17]; 1.33 fold enrichment (6-mer frequency, TF over GST control) in [18].

These data come from article PMC7862700, “An all-to-all approach to the identification of sequence-specific readers for epigenetic DNA modifications on cytosine”.
